Screen size: about 48,000 compounds; about 13,000 (27%) showed an effect of 50% or more. The list shows a part of the results.
Test system: Wolbachia pipientis
Test: Anti-Wolbachia Cell-Based Screen
Type: functional
Set-up: scale not given: in the data most compounds retested in dose-response had high values
Settings: 5 µM

SMILES | Percent Effect [%]
O=C(NCc1cnn(-c2ccc(F)cc2F)c1)C1CCCO1 (stereo unspecified) | 2.744
O=C(CCCc1ccccn1)N1CCCC1c1noc(C2CC2)n1 (stereo unspecified) | 105.7
Cc1noc(NCc2cn(C)nc2-c2ccncc2)n1 | 86.63
O=C(Cc1ccc(O)c(Cl)c1)N1CCCCC1CCn1cccn1 (stereo unspecified) | -6.522
CCCSCC(=O)N1CCN(c2ccc(OC)cc2)CC1C (stereo unspecified) | 15.77
Cn1cc(CN2CCOC3(CCCN(C(=O)c4ccco4)C3)C2)cn1.O=C(O)C(F)(F)F (stereo unspecified) | -10.52
CNC(=O)CNC(=O)c1ccc(-c2scnc2C)nc1 | 75.09
Cc1cc(-n2cccn2)ccc1CN1CCC(O)(CN2CCCCC2)C1 (stereo unspecified) | -16.49
CC(=O)N1CCN(CCNc2snc(Cl)c2C#N)CC1 | 4.799
O=C1C[C@H]2[C@H](CCN2C(=O)c2ccno2)N1CC1CC1 | 88.14
Cc1cc(C)n(CCC2CC(=O)Nc3cc4[nH]ncc4cc32)n1 (stereo unspecified) | 5.657
CC(=O)NCc1nnc2n1CCN(c1nc(C)nc3sccc13)CC2 | -5.354
N#CCCN(CC1CCCO1)C(=O)c1ccsc1 (stereo unspecified) | 115.2
c1cc(C[C@H]2[C@H](N3CCOCC3)CCN2Cc2ccoc2)ccn1 | 0.9808
O=C1C(Nc2ccc3nccnc3n2)CCN1c1ccccc1F (stereo unspecified) | -13.15
Cc1nnc(N2CCOC(C)(C(=O)N(C)C)C2)c2ccccc12 (stereo unspecified) | 78.63
Cc1ccc2cnn(CCC(=O)Nc3c(C)nn(C)c3C)c2c1 | -9.349
CC(C)N1CC2(CCCN(Cc3noc(C4CCCC4)n3)C2)CCC1=O (stereo unspecified) | 0.7717
COc1ccc(F)cc1S(=O)(=O)N1CCC(Oc2ccc(Cl)cn2)CC1 | -6.405
O=C(O)C(F)(F)F.O=S(=O)(c1cccs1)N1CCCn2nnc(CN3CCCCC3)c2C1 | -14.53
CCc1nnc(CN(C)c2cc(C)nc3c(C)c(C)nn23)o1 | 7.383
Cc1ccccc1-c1cc(C(=O)N2CCn3c(C)nnc3C2)[nH]n1 | -2.104

SMILES | Percent Effect [%]
CN(C)C(=O)N1C[C@@H]2CC[C@H](C1)N(C(=O)CCCn1cncn1)C2 | -23.9
CC(NC(=O)Nc1nccs1)C(=O)NC1CCCC1 (stereo unspecified) | 13.07
COCCN(C)S(=O)(=O)c1cc(C)cc(F)c1 | -0.1957
CC(C)[C@@H]1CN(C(=O)NCc2ccco2)C[C@H]1NS(=O)(=O)N(C)C | 8.904
Cc1[nH]c(-c2ccccc2)nc1C(=O)N1CCc2[nH]cnc2C1C(=O)O (stereo unspecified) | -27.35
CCOc1ccccc1C(=O)N1CCCC(c2nccn2CCOC)C1 (stereo unspecified) | -0.2171
Cc1ccc(S(=O)(=O)NC(=O)COc2ccc(CC#N)cc2)s1 | -2.544
CN1[C@H](CN2CCCC2)C[C@@H]2CN(C(=O)c3ccsc3)CC[C@@H]21 | 81.43
CC(=O)NCc1nc(Cc2cccc(Cl)c2)nn1C1CCN(C)CC1 | 14.05
CC1(C(=O)N2CCOCC2)CN(CC2CCOCC2)CCO1 (stereo unspecified) | 129.5
FC(F)Sc1ccc(NCc2nnc(C3CC3)o2)cc1 | -0.3922
CC(C)CC(=O)N[C@H](C)c1c(-c2ccc(Cl)cc2)noc1C(=O)O.Cl | -0.2726
c1ccc(CCN2CCOC(Cn3cccn3)C2)nc1 (stereo unspecified) | 5.708
COc1ccc(-c2n[nH]cc2CN(C)CCC2CCOCC2)cc1F | -12.67
CCc1nc(C2CCCN2C(=O)CCCn2cncn2)no1 (stereo unspecified) | 114.2
CCC(C)NC(=O)NCc1cc2n(n1)CCCN(C1CCCCC1)C2 (stereo unspecified) | 123
CC(C)c1cc(NCC2(CO)CCC2)ncn1 | -3.782
CNc1nc(CNC(=O)Nc2cccc(F)c2)cs1 | -0.1987
CC1CN(Cc2cccc(C#N)c2)CCN1c1ccc2nncn2n1 (stereo unspecified) | -2.779
COCC(c1ccccn1)N(C)C(=O)c1cc(-c2cccn2C)n[nH]1 (stereo unspecified) | -5.051
CCOC(=O)c1nnc2ccccc2c1N1CCOC(C)(C)C1 | 7.014
COc1cccc(CN2C[C@H]3CC[C@H]2C3)c1OCCN1CCOCC1 | 3.067

SMILES | Percent Effect [%]
O=S1(=O)C[C@@H]2[C@H](C1)N(Cc1cc(Cl)cc(Cl)c1)CCN2CC1CC1 | 5.878
CCn1nc(C)c(S(=O)(=O)Nc2ccccc2C(=O)OC)c1C | -6.756
O=C(c1cnc2[nH]c(=O)[nH]c(=O)c2c1)N1CCCC1C1CCCCC1 (stereo unspecified) | 5.907
COc1ccc(CNC2(Cc3cc(CC(C)C)on3)COC2)cc1 | 1.284
O=C1CC(c2cccs2)Cc2[nH]c(=O)ccc21 (stereo unspecified) | 3.972
CCc1ccc(NC(=O)N2C[C@H]3C[C@H](C(=O)NC(C)C)[C@@H](C2)O3)cc1 | 101
Cc1cc2n(n1)CC(CNC1CCN(Cc3ccncc3)CC1)CN2 (stereo unspecified) | 3.296
Cc1ccsc1C(=O)N1CC2CC1(C(=O)NCC1CC1)C2 | -19.62
Cc1cc(C2CCCN2C(=O)CN2CC3(CCNCC3)OC2=O)on1 (stereo unspecified) | 8.935
CN(Cc1ccco1)[C@@H]1CN(CC2CCOCC2)[C@@H]2CCCO[C@H]12.O=C(O)C(F)(F)F.O=C(O)C(F)(F)F | 6.763
O=C(NCC1CCOC1)c1csc(-c2ccc(F)cc2)n1 (stereo unspecified) | 81.86
Cc1cccc(C2CCCN(S(=O)(=O)c3cccnc3)C2)n1 (stereo unspecified) | 131.9
O=C(c1ccc(C2CCCO2)s1)N1CCS(=O)(=O)CC1 (stereo unspecified) | -17.24
COc1ccnc(NC2CCN(CC(=O)Nc3ccccc3)CC2)n1 | -1.982
CCSc1nc(N)c(NC(=O)c2ccc(OC)c(OC)c2)c(=O)[nH]1 | -7.588
Cn1ccnc1C1CCN(S(=O)(=O)c2ccc3[nH]c(=O)[nH]c3c2)CC1 | -2.986
O=C(NCCCn1cccn1)c1csc2c1CCCC2 | -1.067
Cc1cc(C)n(CC2CCCN2CCS(=O)(=O)c2ccccc2)n1 (stereo unspecified) | -8.876
O=C(O)C1(n2ccc(-c3ccco3)n2)CCN(Cc2ccsc2)CC1 | 105.5
O=C(CCNC(=O)c1ccoc1)Nc1cc(F)ccc1F | -1.29
O=C(N[C@@H]1CCNC[C@H]1O)c1cc(F)cc(Cl)c1 | 0.509
Cc1csc(C(=O)N2CC[C@H](Oc3cccnc3C)[C@@H](O)CC2)c1 | 110.7

SMILES | Percent Effect [%]
CC(=O)N1CCCC1c1nnn2cc(NCc3cccnc3)ccc12.O=C(O)C(F)(F)F.O=C(O)C(F)(F)F (stereo unspecified) | 4.094
CN1CC2(CCN(C(=O)c3[nH]cnc3-c3ccccc3)C2)OC1=O (stereo unspecified) | -16.32
CCn1ccnc1S(=O)(=O)Cc1c(C)cc(C)c(C(C)=O)c1C | -13.95
Cc1cc(C)nc(CCNc2nccc(CCC(F)(F)F)n2)n1 | -9.076
O=C1NC[C@@]2(C(=O)O)CN(Cc3cccc(CN4CCOCC4)c3)C[C@@H]12 | -10.55
O=C(O)C(F)(F)F.O=C([C@@H]1COC[C@H]2CN(C3CCOCC3)C[C@H]21)N1CCOCC1 | 8.462
Cc1nc(NC(=O)COCC2CC2)ccc1Br | -7.033
Cc1cc(=O)[nH]c(SC(C)C(=O)N2CCCN(C3CCCC3)CC2)n1 (stereo unspecified) | -14.72
O=C(Cn1cccnc1=O)NC(Cc1ccsc1)c1ccccn1 (stereo unspecified) | -0.3817
COCC(=O)N1CC2(CCN(c3ccccc3)C2)C1 | 10.91
Cc1cc(C)n(CC2CCCN2CCCc2nc3ccccc3o2)n1 (stereo unspecified) | 125.1
CCN(Cc1ccncc1)C(=O)c1cn(CC2CCCNC2)nn1 (stereo unspecified) | -3.068
O=C(CC1Cn2ncnc2NC1=O)Nc1cccc(C(F)(F)F)c1 (stereo unspecified) | 102.6
CCNS(=O)(=O)c1ccc(C)c(C(=O)N(C)Cc2ccco2)c1 | -0.5279
Cc1cc(C)n(Cc2ccc(C(=O)NCCN3CCOCC3)cc2)n1 | 0.4084
COC(=O)CNC(=O)CCCn1cnc2ccccc2c1=O | 126.5
CCC(C)NC(=O)c1cc(S(=O)(=O)N(C)C)c(C)s1 (stereo unspecified) | 107
CC(C)(C)C(=O)NCCn1ccc(-c2ccccn2)n1 | 67.15
CCCc1nnc(C(=O)N(C)Cc2cnc3ccccn23)o1 | -16.11
CCOC(=O)N1CCN(C(=O)C2CC(=O)N(c3ccccc3Br)C2)CC1 (stereo unspecified) | 18.95
COc1ccc(F)c(CN2CCCC(O)(CNCc3ccoc3)C2=O)c1 (stereo unspecified) | 4.177
O=C(CCc1cn[nH]c1)N1C[C@@H](CN2CCCCCC2)[C@@H](CO)C1 | 3.932

SMILES | Percent Effect [%]
Cn1cc(C(=O)N[C@@H]2CN(Cc3cccnc3)[C@@H]3CCCO[C@@H]32)cn1.O=C(O)C(F)(F)F.O=C(O)C(F)(F)F | -2.49
CC1CCN(C(=O)c2cn(-c3cc(N4CCSCC4)ncn3)cn2)CC1 | 12.42
c1nc2c(c(NCCCn3cncn3)n1)CCN(CC1CCOC1)CC2 (stereo unspecified) | 11.83
Cc1cnc(C(=O)N2CCc3ncnc(-c4cnn(C)c4)c3CC2)cn1 | 103.6
CN(C(=O)NCCCNc1ccccn1)C1CCS(=O)(=O)C1 (stereo unspecified) | -6.562
CCc1nc(CN(C)C2CCN(Cc3ccc(C#N)cc3F)C2)no1 (stereo unspecified) | 1.706
COc1cc2cc(C(=O)O)n(C)c2c(OC)c1OC | -1.189
Cc1ccccc1-c1noc(CN2CC(n3cccn3)C2)n1 | 17.98
Cc1cc(C(=O)N2CCCC(c3nccn3C)C2)cc(S(N)(=O)=O)c1C (stereo unspecified) | 99.7
CCCN(C(=O)CNC1CCc2ncnn2C1)C1=CCCCC1 (stereo unspecified) | 7.464
CC1(C)C[C@H](CCNC(=O)c2ccncc2)c2ccccc2O1 | 152.5
NCC(=O)N1CCC(c2cccc(Oc3ccccc3)n2)CC1 | 130.3
CC(C)C(=O)N1Cc2ccccc2CC2(CCCCN2C)C1 (stereo unspecified) | 96.75
CC1CCN(CC2(O)CCCN(Cc3cccc(F)c3F)C2=O)CC1 (stereo unspecified) | -9.136
CN(CC(=O)N1CCCC(n2ccnc2)C1)c1cnccn1 (stereo unspecified) | -4.389
COC1(CNS(=O)(=O)c2ccccc2Cl)CCSC1 (stereo unspecified) | -2.993
COc1ccc(C2CCCCCN2Cc2cn(C)nc2C)cc1 (stereo unspecified) | 97.09
CN(C)CCN1C(=O)CCCC12CCCN(C(=O)c1cc[nH]n1)C2.O=C(O)C(F)(F)F (stereo unspecified) | 101.5

Reference: ChEMBL document CHEMBL3988442, “University of Dundee, Small-Polar-MMV Screening Library” (2021)
